Screening results as filed in PubChem.
IEC-6 tox – cytotoxicity in IEC-6 intestinal epithelial cells, primary screen, cytotoxicity control for KLF5 inhibitor project, cell-based, luminescence; inhibition, % at 5 µM; hit rate 0.78% among 290,000; IEC-6 cytotoxicity, luminescence viability; in the data active means inhibition above about 22%;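 further: 0% = plate median of test compound wells and 100% = cytotoxic reference compound wells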
APP transl inh – inhibitors of APP translation via 5'UTR reporter, primary screen, APP 5'UTR luciferase, SH-SY5Y cells. SH-SY5Y APP 5'UTR-luciferase reporter, luminescence. inhibition, % at 2 µM. hit rate 0.82% among 190,000;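 active means inhibition above a set limit, derived from the sample mean plus 3 SD, cut at about 45% in these data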
KLF5 inh – KLF5 expression inhibitors, primary screen, DLD-1 cells, luminescence; DLD-1 KLF5 promoter-luciferase reporter; inhibition, % at 5 µM; hit rate 0.23% among 290,000;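 active means inhibition above a per-plate limit of that plate's mean compound inhibition plus 3 SD, cut at about 60% in these data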;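 further: 0% = DMSO wells and 100% = LY294002 at 200 µM; higher means less KLF5 promoter-driven luciferase light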
BaF3 parental – parental Ba/F3 cell viability inhibition, counter-screen for JAK2V617F inhibitor project, murine pro-B, CellTiter-Glo luminescence; AID 1486, 2009; CellTiter-Glo ATP luminescence; hit rate 1.1% among 220,000; inhibition, % at 5.6 µM;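 active means inhibition above a per-campaign cutoff, the mean inhibition of all tested compounds plus 3 SD, cut at about 27% in these data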;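 further: 0% = DMSO wells and 100% = JAK Inhibitor I control wells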
aSyn UTR inh – MLPCN primary screen, SNCA 5' untranslated region | hit rate 0.82% among 300,000 | alpha-synuclein 5'UTR reporter, inhibitor activity | AID 1813, 2009 | inhibition, % (tested at 7.5 µM); in the data active means inhibition above about 60%;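 further: H4 neuroglioblastoma cells stably carrying SNCA 5'UTR luciferase fusion; 0% = DMSO wells and 100% = positive control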
Ba/F3 V617F tox – reduced viability of JAK2V617F-dependent Ba/F3 cells, primary screen, JAK2V617F inhibitor project, cell-based, Ba/F3 EpoR-JAK2V617F, luminescence; ATP luminescence; inhibition, % at 5.6 µM; hit rate 1.1% among 220,000; AID 1446, 2008;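 active means inhibition above the campaign mean plus 3 SD over all tested compounds, cut at about 24% in these data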;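 further: cytokine-independent growth of Ba/F3 cells driven by EpoR plus mutant JAK2; 0% = DMSO-treated cells and 100% = JAK inhibitor I control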
Starred values were filed as active, the others as inactive; u = inconclusive; x = no result shown. An excerpt weighted towards active compounds, which were near 2.1% of everything screened.

SMILES	IEC-6 tox	APP transl inh	KLF5 inh	BaF3 parental	aSyn UTR inh	Ba/F3 V617F tox
CC(=O)c1cc2c(cc1NC(=O)c1cc(C)nn1-c1ccccc1)OCO2	-2	59*	-2	6	2	0
O=C1/C(=N\S(=O)(=O)c2cccs2)C([n+]2ccc(CCCc3ccccc3)cc2)=C([O-])c2ccccc21	0	x	-40	2	91*	1
CN1/C(=C\C(=O)COC(=O)c2ccco2)C(C)(C)c2ccccc21	5	-30	-14	4	17	12
Cc1ccc(NC(=O)C(C)NC(=O)OCc2ccccc2)cc1C (centres undefined)	-3	x	3	0	2	2
N=c1c2c(n(Cc3ccc([N+](=O)[O-])cc3)c3c1CCC3)CCCC2	-5	-7	20	10	-12	0
Cc1nc2ccccc2n1-c1nc(-c2ccco2)cc(C(F)(F)F)n1	-2	38	-2	8	90*	2
Clc1cccc(Cl)c1Cn1nnc(N2CCCC2)n1	0	x	-26	61*	-64	34*
COc1ccc(-c2c[n+](CC(=O)c3ccccc3)c3n2CCCCC3)cc1	-2	x	-27	60*	11	48*
Cc1ccc(C)c(C(=O)Cn2ncc(Cl)c(Cl)c2=O)c1	7	38	-12	2	13	12
Cc1c(OCC(=O)NCC(O)c2ccccc2)ccc2c3c(c(=O)oc12)CCCC3 (centres undefined)	2	x	-5	x	12	x
COc1ccc(C(=O)N/C(=C\c2ccc3c(c2)OCO3)C(=O)N2CCOCC2)cc1	-5	x	-2	x	-7	x
Nc1ccc(C(=O)N/N=C/c2sc(N3CCOCC3)nc2-c2ccccc2)cc1	-13	-1	1	14	25	0
O=C(COc1ccc(S(=O)(=O)N2CCCC2)cc1Cl)NCc1cccnc1	0	x	-36	x	0	x
CCCN(C(=O)Cc1ccc(S(=O)(=O)N2CCOCC2)s1)c1c(N)n(Cc2ccccc2)c(=O)[nH]c1=O	-4	x	-32	x	0	x
COc1cccc(NC(=O)CSc2nc3ccccc3nc2N2CCCC2)c1	9	x	-8	x	24	x
CCN(CC)c1ccc(/C=N/Nc2nc(C)cc(=O)[nH]2)c(O)c1	-1	85*	-4	7	95*	5
COc1ccc(/C=C(/C(=O)c2cccs2)N2C=CC=CC2=C(C#N)C#N)cc1	3	82*	-9	-1	-102	-3
N/C(COc1cc(Cl)cc(Cl)c1)=N\O	-2	x	-22	-1	0	-4
Cc1cccc(C)c1NC(=S)N=Nc1c(O)n(C)c2ccc(S(=O)(=O)N3CCOCC3)cc12	-10	20	-19	2	71*	-1
CC1CCC(C(C)C)C(OC(=O)Cn2c(-c3ccc(F)cc3)[n+](C)c3ccccc32)C1 (centres undefined)	5	-3	-9	82*	x	98*
CCCNC(=O)c1ccc2c(=O)c(O)c(-c3ccc(C)cc3)[nH]c2c1	x	x	x	x	69*	x
CCCCc1nc(SCC(=O)N2CCOCC2)c2c(=O)n(C)c(=O)n(C)c2n1	2	x	-8	x	6	x
Nc1nnn(CC(=O)N/N=C/c2cccc3ccccc23)n1	7	62*	-3	9	-4	9
Clc1ccc2nc(-c3ccc4c(c3)OCO4)cn2c1	21	-158	15	15	57	4
O=C(NC(c1ccccc1)c1cc(Cl)c2cccnc2c1O)c1cccnc1 (centres undefined)	2	x	-14	5	100*	-1
SMILES	IEC-6 tox	APP transl inh	KLF5 inh	BaF3 parental	aSyn UTR inh	Ba/F3 V617F tox
Cc1cc(NC(=O)COC(=O)c2ccc(S(=O)(=O)N3CCCc4ccccc43)cc2)no1	2	92*	63*	49*	46	63*
CCOC(=O)N1CCN(Cc2nc3cc(NC(=O)CC)ccc3n2C)CC1	-6	x	-21	x	-15	x
CC1=NN(c2nc(-c3ccc(C)cc3)cs2)C(=O)C1N=Nc1ccc(C(N)=O)cc1 (centres undefined)	-1	33	-48	3	86*	-5
COc1ccc(C2c3ccc4ccccc4c3Oc3ncn(CCCN(C)C)c(=N)c32)cc1 (centres undefined)	5	x	-14	x	90*	x
O=C(CN1CCOCC1)NNc1c2ccccc2nc2ccccc12	-2	x	-46	0	-1	0
C#CC[N+](C)(C)CCCCCCCCC	-9	-9	-10	62*	65*	82*
COc1ccc(-c2cc(=O)c3ccccc3o2)cc1	x	x	x	x	-216	x
CC1CCCN(S(=O)(=O)c2ccc3oc(=O)ccc3c2)C1 (centres undefined)	1	x	-11	x	3	x
COc1ccc(NC(=O)Cn2nnc(C(=O)NCc3ccc4c(c3)OCO4)c2N)cc1	-18	10	-27	2	-10	-2
Cc1ccc(N(CC(=O)N2CCCCCC2)S(=O)(=O)c2ccccc2)cc1	-3	x	24	x	-5	x
c1ccc(SCc2cn(C[C@H]3CC[C@@H]([C@@H]4CC[C@H](Cn5cc(CSc6ccccc6)nn5)O4)O3)nn2)cc1	-3	x	-2	x	8	x
CC(C)(C)c1ccc(OCC(=O)N(Cc2cccs2)C2CCS(=O)(=O)C2)cc1 (centres undefined)	2	x	0	x	9	x
c1ccc(CN2CCN(c3ncccn3)CC2)cc1	5	x	-13	x	-14	x
COc1ccc(/C=C2\CN(Cc3ccccc3)C/C(=C\c3ccc(OC)cc3OC)C2=O)c(OC)c1	-2	2	1	5	-68	0
CCOc1ccc(C(=O)N[C@H](C(=O)Nc2cccc(S(=O)(=O)N3CCCCC3)c2)C(C)C)cc1	1	-3	-13	7	76*	1
Cc1ccc(C(=O)N/C(=C\c2ccco2)C(=O)NCCN2CCOCC2)cc1C	3	x	-35	x	5	x
Cc1ccccc1C(=O)Nc1cccc(NC(=O)Cn2cnc3c(=O)n(C)c(=O)n(C)c32)c1	-4	13	8	42*	52	68*
CCOc1cc(Br)ccc1S(=O)(=O)N1CC(C)OC(C)C1 (centres undefined)	3	12	-21	93*	-7	1
CC(=O)Nc1ccc2c(c1)CCCC2=O	2	x	-4	5	-21	-1
COc1cc(SC)ccc1C(=O)N1CCN(c2ccccc2OC)CC1	31*	14	36	20	24	13
O=C(C[n+]1cccc(CNC(=O)c2ccc(OC(F)F)cc2)c1)c1ccccc1	7	-5	-33	11	3	2
CN(C)c1ccc(-c2nc3ccccc3n2C)cc1	12	-98	-14	53*	u	44*
COc1cccc(N2CCN(c3ncnc4c3[nH]c3ccc(F)cc34)CC2C)c1 (centres undefined)	36*	27	57	53*	47	63*
Cn1c(=O)oc2cc(S(=O)(=O)N3CCCC(C(=O)NC4CCCc5ccccc54)C3)ccc21 (centres undefined)	0	10	-25	4	63*	-3
COc1ccc(NS(=O)(=O)c2cccc(NC(=O)c3ccc(S(=O)(=O)N4CCCCCC4)cc3)c2)cc1	11	22	-19	44*	9	42*
O=C(CCn1ccnc1)Nc1cc(Cl)ccc1O	7	x	2	x	-7	x
CCC1(c2ccccc2)NC(=O)N(CC(=O)NCc2ccc(C)cc2)C1=O (centres undefined)	4	x	-22	x	29	x
CCN(CC)S(=O)(=O)c1cccc(-c2n[nH]c(=S)n2/N=C/c2ccc(Br)cc2)c1	-3	10	-10	94*	21	2
